From PubChem
AMA1-RON2 inh = AMA1-RON2 (P. falciparum) interaction inhibition; actives 0.2% (n = 360,000); AlphaScreen AMA1-biotinylated RON2 peptide binding; Potency, µM (series often up to 58.2 µM), for inactives: at the top dose activity change, negative = inhibition, usual class: inhibitors;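 further: potency means the concentration at half of the fitted maximal effect; 0% = vehicle wells and -100% = peptide control; nearly all actives have a fitted effect of over 45% in size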
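AMA1 (3D7) with his tag at 25 nM final met compounds first, then biotinylated RON2 peptide at 25 nM; detection used donor plus acceptor beads, 10 µg/mL apiece, read by AlphaScreen after 30 min at room temperature.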
Pf growth 48h = P. falciparum growth inhibition at 48 hours (one generation); P. falciparum luciferase growth in erythrocytes, 48 h; Potency, µM (highest dose often 28.7 µM), for inactives: at the top dose activity change, negative = inhibition, usual class: inhibitors; actives 5.9% (n = 310,000); AID 504832; further: potency means the concentration at half of the fitted maximal effect; on the % scale 0 is the no-effect control and ±100 the full control effect
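Here the parasites carry a stable luciferase gene and grow inside erythrocytes in Albumax-based RPMI medium with compound for one erythrocytic cycle. Activity is scored as loss of luminescent signal.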
Pf growth 96h = inhibits malaria parasite growth, 96 h. P. falciparum luciferase reporter growth, 96 h. Potency, µM (highest dose often 28.7 µM), for inactives: at the highest dose activity change, negative = inhibition, hits mostly inhibitors. AID 504834. actives 6.9% (n = 320,000); further: potency means the concentration at half of the fitted maximal effect; on the % scale 0 is the no-effect control and ±100 the full control effect
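96 h incubation, 37 C, 5% CO2, of luciferase-reporter P. falciparum-infected RBCs (2% hematocrit, 0.05% parasitemia final) with test compounds; endpoint luminescence.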
Cycloheximide cs = counter-screen hit for Shiga toxin inhibitors, cycloheximide. cell reporter, cycloheximide protein synthesis inhibition counterscreen. actives 12% (n = 300,000). AID 2314. max response, %; in the data active means max response mostly above about 13%, no sharp cut-off; inactive means mostly below about 14%; further: read at 38.3 µM for the half of the compounds with a filed dose; 0% is about no effect
SARS PLP yeast = blocks SARS-CoV papain-like protease in a yeast assay. Potency, µM (top dose mostly 32.9 µM), without a hit: at the top dose activity, positive = growth rescue, most hits filed as activators. actives 0.19% (n = 330,000). S. cerevisiae expressing SARS-CoV PLpro, growth rescue; calls by dose curve; further: potency means the concentration at half of the fitted maximal effect; 0% is about no effect; nearly all actives have a fitted effect of over 55% in size
Shiga inhibitor = Shiga toxin inhibition; Vero cells, Shiga toxin protein synthesis inhibition reporter; inhibition, % at 38.7 µM; actives 9.2% (n = 290,000); in the data active means inhibition mostly above about 28%, no sharp cut-off; inactive means mostly below about 43%; further: 0% is about no effect
* marks the source's active call; other numbers are inactive results; ? = inconclusive; nt = no result given; [ ] = dose if it differs, or a comment. Most compounds without a hit are left out; they make up all but 19% or so of the library. Unless noted, the call rests on the fitted dose curve; in most records, active means well fitted curve in the direction sought with a large enough effect; inconclusive means small, poorly fitted or top-dose-only effect, or another doubt; inactive means no such curve, though single readings can be large; an effect the other way counts as inactive or inconclusive.

SMILES	AMA1-RON2 inh	Pf growth 48h	Pf growth 96h	Cycloheximide cs	SARS PLP yeast	Shiga inhibitor
Cc1cc(C)c(C)c(OC(=O)c2sc(Cl)nc2C)c1	3.2%	-28.0%	-18.8%	-1.2	-5.6%	18.7
COc1ccc(NC(=O)/C(C#N)=C/c2ccc(OCCN3CCOCC3)c(OC)c2)c(OC)c1	-2.9%	-6.1%	13.1µM*	-2.0	-4.1%	12.5
O=C(CN1C(=O)NC2(CCc3ccccc32)C1=O)c1ccc2c(c1)OCCO2 (centres undefined)	40.6%	-6.2%	nt	22.6	3.6%	69.9*
COc1cccc(C2=NN(C(C)=O)C(c3cccs3)C2)c1 (centres undefined)	4.9%	20.6%	6.7%	20.9*	-1.2%	29.6
NC(=O)[C@H]1CC2(CC(c3cccc(NC(=O)COc4ccc(Cl)cc4)c3)=NO2)CN1C(=O)c1ccccc1C(=O)c1ccccc1 (some centres undefined)	-0.1%	11.7µM*	11.7µM*	-3.5	1.7%	-5.1
COc1ccc(CCNC(=O)c2[nH]c(C)c(C(C)=O)c2C)cc1OC	12.0%	-9.9%	?	-1.4	3.4%	0.2
COc1ccccc1CN=C1Nc2ccccc2CS1	1.0%	130.4%	160.7%	29.9*	0.7%	81.8*
CC(C)(C)c1ccc(NC(=O)COC(=O)C2=COCCO2)cc1	3.7%	nt	100.6%	21.1*	-6.4%	91.1
O=C(NC(=O)c1ccc(Cl)cc1)OC1CCCCC1	3.5%	13.4%	23.6%	48.4*	-1.2%	63.1*
CC(C)(C)c1ccc(O)c(N)c1	nt	?	13.1µM*	-4.4	-0.7%	-3.0
O=C(NC(=S)N(CCO)Cc1ccccc1)c1ccc(F)cc1Cl	86.9%	-4.9%	-7.0%	-5.1	1.1%	-5.0
CCOC(=O)N1CCN(C(=O)c2ccc3c(c2)N=C(CC)c2cc(C)ccc2S3)CC1	-1.8%	?	?	2.2	-4.1%	-12.4
Cn1c(=O)c2c(nc(CN3CCOCC3)n2CCN2CCOCC2)n(C)c1=O	15.1%	3.7%	-81.1%	1.6	2.7%	1.3
O=c1c2ccccc2nc(SCc2nnc(-c3ccccc3Br)o2)n1Cc1ccco1	13.4%	?	nt	17.2*	-3.2%	-9.0
CC(NC(=O)Nc1ccc(Cl)cc1)c1ccccc1 (centres undefined)	3.7%	23.6%	10.4µM*	1.6	-3.5%	14.6
O=C(COC(=O)c1ccc(S(=O)(=O)N2CCCC2)cc1)NCc1ccccc1	6.7%	17.2%	10.9%	-3.5	1.8%	19.8
CC1(C)CC(NNCCC#N)=CC(=[N+]2CCCC2)C1	-0.5%	0.3%	?	3.0	-3.9%	-6.1
CCCCC(=O)OCC(=O)c1[nH]c(C)c(C(=O)OCC)c1C	-2.1%	17.1%	nt	31.4*	8.1%	84.5*
O=C(NCCc1ccccc1)C(=O)c1c[nH]c2ccccc12	-7.5%	?	-4.7%	39.8*	5.1%	60.7*
CC(C)c1ccc(C(=O)NN2C(=O)C3CCCCC3C2=O)cc1 (centres undefined)	10.7%	94.9%	94.5%	49.8*	3.2%	96.3*
Cc1nc2oc3c(NCc4ccccc4)ncnc3c2c2c1COC(C)(C)C2	-3.2%	11.7µM*	?	-2.1	12.1%	-12.8
CSCCC(NS(=O)(=O)c1ccc(Cl)cc1)C(=O)OCC(=O)c1ccc(F)cc1 (centres undefined)	12.9%[2.32 µM]	-10.3%	39.3%	5.3	-22.4%	-2.4
CC1(C(=O)N2CC3(CC(c4cccc(NC(=O)COc5ccc(Cl)cc5)c4)=NO3)C[C@@H]2C(N)=O)CC1 (some centres undefined)	3.9%	13.1µM*	?	-2.3	-2.0%	-7.2
COc1ccc(C(=O)NC2CCCCCCC2)cc1OC	2.3%	nt	nt	nt	nt	nt
Cc1cccc(NC(=O)CN(CCc2ccccc2)S(C)(=O)=O)c1	12.8%	2.4%	109.9%	-1.2	-0.4%	-1.7
SMILES	AMA1-RON2 inh	Pf growth 48h	Pf growth 96h	Cycloheximide cs	SARS PLP yeast	Shiga inhibitor
CC(NC(=S)Nc1cccc(C(F)(F)F)c1)C(C)(C)C (centres undefined)	20.0%	?	13.1µM*	-1.6	-3.0%	-17.1
CCSc1nnc(NC(=O)c2ccccc2C)s1	8.7%	291.5%	?	36.1*	0.2%	125.3*
Nc1nc2cc3c(cc2cc1C(=O)NCc1ccc(F)cc1)OCO3	26.2%	nt	nt	nt	nt	nt
N=c1oc2ccc3ccccc3c2cc1-c1nnc2n1CCCCC2	3.4%	40.6%	9.28µM*	9.2	-2.5%	5.1
O=C(Nc1cnc2ccccn2c1=O)c1ccc(Cl)cc1	-2.5%	110.3%	90.0%	33.5*	3.1%	112.7*
Cc1nc(NC(=O)c2ccncc2)sc1C(=O)N(C)C	7.1%	22.1%	?	9.6	1.6%	-11.6
O=C(NCc1cnn(-c2ccccc2)c1)C1CCC(=O)N(C2CC2)C1 (centres undefined)	-11.0%	11.1%	5.22µM*	-1.9	-3.9%	-11.9
COCc1ccc(CN2CCC(n3nccc3NC(=O)CCOc3ccccc3)CC2)o1	4.0%	-0.1%	?	-1.4	9.9%	-8.8
Cc1[nH][nH]c(=O)c1N=Nc1ccc(Br)c(Cl)c1	0.5%	nt	nt	nt	nt	nt
O=C(CSc1nnc(Cc2ccccc2)n1Cc1ccccc1)NCc1ccco1	-5.0%	?	10.4%	12.3	-3.6%	23.4*
Cc1ccccc1-n1c(Cn2c(=O)sc3ccccc32)nnc1SCC(=O)NCC1CCCO1 (centres undefined)	0.4%	nt	?	6.8	14.0%	-10.0
CC(C)NC(=O)C1(C)CN(S(C)(=O)=O)CC(=O)N1CCc1ccc(O)cc1 (centres undefined)	-1.0%	nt	nt	nt	nt	nt
Cc1ccccc1-n1c(SCC(=O)NCC2CCCO2)nc2c([nH]c3ccccc32)c1=O (centres undefined)	-11.4%	?	-22.1%	1.1	-2.9%	-20.9
CC(=O)Oc1ccccc1C(=O)OCCN=C1NS(=O)(=O)c2ccccc21	5.3%	3.2%	23.6%	-3.6	0.6%	-11.3
COc1cc(N=C2C(=O)N3c4c(cccc42)C(C)=CC3(C)C)cc(OC)c1	-6.9%	?	?	-3.1	-14.8%	11.0
CC/C(C)=N\N=C\c1c(O)n(CC)c2cc(C3=NNC(=O)CC3)ccc12	-4.9%	?	10.4µM*	-1.3	7.2%	-2.5
COc1ccc(-c2nc(C#N)c(NCCc3ccccc3)o2)cc1OC	-2.7%	12.9%	nt	21.6*	0.8%	49.8
CC1(NC(=O)Nc2cccc3ccccc23)CCS(=O)(=O)C1 (centres undefined)	10.7%	11.1%	22.8%	0.4	2.7%	-12.2
O=C1Nc2ccccc2N(O)N1c1cc(-c2ccc(Cl)cc2)[nH]n1	12.5%	37.6%	?	9.7	16.4%	13.4
